# According to PubChem BioAssay:
# Records with an inconclusive call do not appear. Active and inactive are the calls of the source. Unless noted, how the calls were made is not given here.
# Tests used:
# [1] = hit retest on RPL19A-GFP reporter strain – cell-based, S. cerevisiae, flow cytometry, cherry picks, mother/daughter gates, confirmation (AID 2270;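 active means GFP response below 50% of the DMSO control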); conditions: 3 h, at 10 µM, stronger effect = lower value, 100 = same GFP as DMSO wells
# [2] = yeast TOR pathway reporter LAP4-GFP change – cell-based, cherry picks, flow cytometry, mother/daughter gates, confirmation (AID 2271;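 active means GFP response above 150% of the DMSO control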;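 further: ratio of sample to DMSO plate mean so 100% equals DMSO level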); conditions: S. cerevisiae LAP4-GFP strain, 3 h, at 10 µM, stronger effect = higher value
# [3] = TOR pathway CIT2 reporter hit retest – S. cerevisiae, GFP fusion, cherry picks, mother/daughter gates, confirmation (AID 2274;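 active means GFP response above 150% of the DMSO level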); conditions: S. cerevisiae CIT2-GFP strain, flow cytometry, 3 h, at 10 µM, stronger effect = higher value
# [4] = rapamycin-like changes in RPL19A-GFP expression – cell-based, S. cerevisiae, multiplex flow cytometry, primary screen (AID 1862; in the data active means percent of DMSO control GFP below about 86%;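 further: lower values mimic rapamycin by blocking the RPL19A rise seen in DMSO cells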); conditions: S. cerevisiae RPL19A-GFP strain, flow cytometry fluorescence, 3 h; at 10 µM; stronger effect = lower value
# [5] = TOR pathway GLN3 branch reporter MEP2-GFP changes – S. cerevisiae, multiplex flow cytometry, primary screen (AID 1867;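 active means GFP response, as percent of the DMSO control, above the screen-wide mean plus 3 SD, about 139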;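 further: median GFP channel fluorescence of barcode-gated MEP2-GFP cells measured by flow cytometry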); conditions: S. cerevisiae MEP2-GFP strain, 3 h, at 10 µM, stronger effect = higher value
# [6] = TOR pathway RTG branch CIT2 reporter changes – S. cerevisiae, GFP fusion, multiplex flow cytometry, primary screen (AID 1870;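 active means percent response above a set limit, the screen-wide mean plus 3 SD, cut at about 130% in these data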;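 further: barcoded CIT2-GFP strain pooled with four other GFP strains with rapamycin as positive control; median GFP fluorescence per well over plate mean of DMSO wells so 100% = DMSO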); conditions: S. cerevisiae CIT2-GFP expression, 3 h, at 10 µM, stronger effect = higher value
# [7] = TOR pathway LAP4-GFP level changes – S. cerevisiae, multiplex flow cytometry, primary screen (AID 1873;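 active means GFP signal, as percent of the solvent control, above the screen mean plus 3 SD, about 149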); conditions: S. cerevisiae LAP4-GFP expression, 3 h, at 10 µM, stronger effect = higher value
# [8] = reduced mouse 2C T cell binding to pMHC/ICAM-1 vesicles – MLPCN validation set, flow cytometry, LFA-1/ICAM-1 modulator project, pilot screen (AID 2523;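 active means response below a set limit, under 55% cells CD8-positive and vesicle-bound, and CD8 cells' 90th-percentile brightness under 279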;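 on vesicle binding response: mean PE anti-B7-1 fluorescence of CD8+ cells relative to row control; 100% = QL9-loaded vesicles with DMSO vehicle in the same plate row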); conditions: 2C mouse CD8+ T cells, at 7 µM, stronger effect = lower value; double positive events: measured here: CD8+/vesicle+ event percentage
# [9] = molecular target: Integrin beta-1 (Homo sapiens) + Integrin alpha-4 (Homo sapiens) (UniProt P13612+P05556); assay: alpha4beta1 integrin LIBS antibody binding reduction – U937 cells, HUTS-21 mAb, flow cytometry, validation set, VLA-4 allosteric modulator project, pilot screen (AID 2674;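 active means inhibition above 50%, about 3 SD of the validation set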;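 further: antibody binding induced by the VLA-4 ligand LDV present at three times its Kd; 0% = LDV ligand with antibody and no compound and 100% = antibody without LDV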); conditions: HUTS-21 LIBS mAb binding, at 6.7 µM, stronger effect = higher value
# [10] = calorie-restriction mimetic ROS inhibitors, yeast – validation compound set, pilot screen (AID 2706;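 active means superoxide response below 65% of plate, a cut near 3 SD across the whole screen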;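 further: yeast exposed to compound for one week at 30 degrees C before staining; 100% = mean of all compound wells on the same plate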); conditions: S. cerevisiae aging, superoxide DHE fluorescence; at 10 µM; stronger effect = lower value
# [11] = molecular target: Beta-adrenergic receptor kinase 1 (Homo sapiens) (UniProt P25098); assay: GRK2 binders displacing RNA aptamer, biochemical, validation, human GRK2, bead flow cytometry (AID 488806;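 active means aptamer binding inhibition above 30%, about 3 SD of noise from non-fluorescent compounds; inactive means inhibition at or below 30%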); conditions: bead-bound GRK2, FAM-aptamer displacement, at 10 µM, stronger effect = higher value
# [12] = molecular target: AP-2 complex subunit beta (Homo sapiens) (UniProt P63010); assay: beta-arrestin/AP2 interaction blockers – biochemical, validation set, GST-AP2 beads, flow cytometry, pilot screen (AID 504541;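 active means inhibition above 54%, about 3 SD of non-fluorescent compounds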;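 further: AP2 carries R879A mutation and is captured from E. coli lysate; bead-bound FITC arrestin peptide fluorescence measuring arrestin peptide binding to AP2; 0% = DMSO wells and 100% = excess unlabeled arrestin peptide control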); conditions: FITC arrestin peptide, at 10 µM, stronger effect = higher value
# [13] = cytosolic pH regulators acting via V-ATPase – S. cerevisiae, pHLuorin, HTS validation (AID 504600; in the data active means response above about 15%;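 further: plate controls were DMSO for no effect and reference compound for full effect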); conditions: V-ATPase proton transport, at 10 µM, stronger effect = higher value
# [14] = system: anti-desmoglein-3 scFv antibody binding to human DSG3; assay: blockers of pathogenic pemphigus antibody–desmoglein-3 binding – biochemical, validation compound set, bead-based, flow cytometry, pilot screen (AID 588368;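 active means binding below the plate cutoff, the plate median minus 3 SD, with a reading above zero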;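 further: signal is the median channel fluorescence of bead-bound GFP antibody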); conditions: Protein G beads, DSG3-Fc, scFv-GFP binding, at 10 µM, stronger effect = lower value
# [15] = system: Botulinum neurotoxin type F light chain protease (Clostridium botulinum); assay: Clostridium botulinum type F light chain protease inhibitors, microsphere substrate cleavage, validation (AID 588459); conditions: multiplex microsphere protease substrate cleavage assay, flow cytometry; at 10 µM; stronger effect = higher value
# [16] = molecular target: Botulinum neurotoxin type A (Clostridium botulinum) (UniProt P0DPI0); assay: BoNT/A light chain protease inhibitors, biochemical, multiplex microsphere flow cytometry, validation set (AID 588460); conditions: at 10 µM, stronger effect = higher value
# [17] = molecular target: Lethal factor (Bacillus anthracis) (UniProt P15917); assay: Bacillus anthracis lethal factor inhibition, microsphere flow cytometry protease assay, validation at 10 µM (AID 588461); conditions: multiplex microsphere protease cleavage assay, stronger effect = higher value
# [18] = Nile Red efflux blockade in pump-expressing yeast – validation compound set, multiplex, phenotypic, pilot screen (AID 588506;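 active means efflux inhibition above 0.42, the validation set average plus 4 SD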;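 further: Nile Red retained in cells so higher fluorescence means more efflux inhibition; 0 = negative control wells and 1 = enniatin B 25 µM full block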); conditions: S. cerevisiae pump-expressing triplex, Nile Red efflux flow cytometry; at 10 µM; stronger effect = higher value
# [19] = molecular target: ATP-binding cassette sub-family B member 6 (Homo sapiens) (UniProt Q9NP58); assay: blockers of ABCB6-driven porphyrin uptake – K562-ABCB6 cells, flow cytometry, validation set, pilot screen (AID 588550;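 active means inhibition above the screen-wide mean plus 3 SD, about 51%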;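 further: 0% = DMSO wells and 100% = benzethonium chloride 70 µM positive control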); conditions: K562-ABCB6 porphyrin accumulation, 1 h, at 10 µM, stronger effect = higher value
# [20] = AML differentiation inducers, ER-HoxA9 marrow cells – cell-based, GFP/MAC1 double positive, flow cytometry, validation set, primary screen (AID 588685;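 active means differentiation response of at least 50%, scaled between solvent and reference control, from cells with both markers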;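 further: compound exposure lasts four days before antibody staining and flow analysis; 0% = DMSO wells and 100% = 5 µM fulvestrant positive control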); conditions: stronger effect = higher value
# [21] = measured here: daughter cell gate
# [22] = measured here: mother cell gate
# [23] = measured here: daughter cell gate response
# [24] = measured here: mother cell gate response
# Beta-adrenergic receptor kinase 1 (Homo sapiens), sequence (P25098 whole entry, looked up): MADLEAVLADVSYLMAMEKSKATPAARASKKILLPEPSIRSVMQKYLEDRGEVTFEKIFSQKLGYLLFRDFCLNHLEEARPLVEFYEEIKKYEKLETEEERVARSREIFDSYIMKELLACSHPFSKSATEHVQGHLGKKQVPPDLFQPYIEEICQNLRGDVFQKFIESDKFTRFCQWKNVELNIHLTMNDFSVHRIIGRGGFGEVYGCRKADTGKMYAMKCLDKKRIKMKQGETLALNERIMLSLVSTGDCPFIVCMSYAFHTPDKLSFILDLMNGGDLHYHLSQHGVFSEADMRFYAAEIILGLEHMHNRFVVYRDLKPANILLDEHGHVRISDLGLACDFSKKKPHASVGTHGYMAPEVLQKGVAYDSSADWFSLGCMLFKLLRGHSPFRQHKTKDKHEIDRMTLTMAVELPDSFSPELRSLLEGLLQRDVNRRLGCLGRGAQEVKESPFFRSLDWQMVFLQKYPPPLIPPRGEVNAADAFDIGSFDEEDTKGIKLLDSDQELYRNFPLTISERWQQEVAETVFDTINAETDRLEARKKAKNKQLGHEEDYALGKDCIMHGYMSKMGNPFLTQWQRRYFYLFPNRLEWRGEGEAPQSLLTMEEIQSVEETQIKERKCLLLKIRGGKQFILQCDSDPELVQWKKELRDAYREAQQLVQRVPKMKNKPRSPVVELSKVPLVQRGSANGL
# Lethal factor (Bacillus anthracis), sequence (P15917 whole entry, looked up): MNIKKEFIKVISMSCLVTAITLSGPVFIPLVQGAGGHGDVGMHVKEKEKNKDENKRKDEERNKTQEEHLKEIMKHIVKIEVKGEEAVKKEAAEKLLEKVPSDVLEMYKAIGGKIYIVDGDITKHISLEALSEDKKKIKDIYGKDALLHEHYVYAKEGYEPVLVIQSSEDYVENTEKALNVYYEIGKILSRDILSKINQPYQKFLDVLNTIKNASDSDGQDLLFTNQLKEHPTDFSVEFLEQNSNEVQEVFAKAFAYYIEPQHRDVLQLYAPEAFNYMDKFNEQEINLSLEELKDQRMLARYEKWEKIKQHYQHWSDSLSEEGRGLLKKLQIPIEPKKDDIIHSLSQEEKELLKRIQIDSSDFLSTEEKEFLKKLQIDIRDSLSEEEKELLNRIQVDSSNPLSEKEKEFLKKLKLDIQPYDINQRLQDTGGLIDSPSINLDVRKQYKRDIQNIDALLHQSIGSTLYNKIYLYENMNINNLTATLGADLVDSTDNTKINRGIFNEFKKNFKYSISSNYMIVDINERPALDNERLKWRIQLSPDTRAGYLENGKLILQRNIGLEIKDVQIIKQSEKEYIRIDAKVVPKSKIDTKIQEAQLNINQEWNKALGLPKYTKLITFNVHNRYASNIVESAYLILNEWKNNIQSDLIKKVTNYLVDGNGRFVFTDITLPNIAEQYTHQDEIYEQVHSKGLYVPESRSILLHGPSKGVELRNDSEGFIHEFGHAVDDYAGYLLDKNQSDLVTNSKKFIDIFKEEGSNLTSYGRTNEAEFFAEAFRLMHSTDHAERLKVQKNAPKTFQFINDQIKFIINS
# Integrin beta-1 (Homo sapiens) + Integrin alpha-4 (Homo sapiens), sequence (P05556 whole entry, looked up): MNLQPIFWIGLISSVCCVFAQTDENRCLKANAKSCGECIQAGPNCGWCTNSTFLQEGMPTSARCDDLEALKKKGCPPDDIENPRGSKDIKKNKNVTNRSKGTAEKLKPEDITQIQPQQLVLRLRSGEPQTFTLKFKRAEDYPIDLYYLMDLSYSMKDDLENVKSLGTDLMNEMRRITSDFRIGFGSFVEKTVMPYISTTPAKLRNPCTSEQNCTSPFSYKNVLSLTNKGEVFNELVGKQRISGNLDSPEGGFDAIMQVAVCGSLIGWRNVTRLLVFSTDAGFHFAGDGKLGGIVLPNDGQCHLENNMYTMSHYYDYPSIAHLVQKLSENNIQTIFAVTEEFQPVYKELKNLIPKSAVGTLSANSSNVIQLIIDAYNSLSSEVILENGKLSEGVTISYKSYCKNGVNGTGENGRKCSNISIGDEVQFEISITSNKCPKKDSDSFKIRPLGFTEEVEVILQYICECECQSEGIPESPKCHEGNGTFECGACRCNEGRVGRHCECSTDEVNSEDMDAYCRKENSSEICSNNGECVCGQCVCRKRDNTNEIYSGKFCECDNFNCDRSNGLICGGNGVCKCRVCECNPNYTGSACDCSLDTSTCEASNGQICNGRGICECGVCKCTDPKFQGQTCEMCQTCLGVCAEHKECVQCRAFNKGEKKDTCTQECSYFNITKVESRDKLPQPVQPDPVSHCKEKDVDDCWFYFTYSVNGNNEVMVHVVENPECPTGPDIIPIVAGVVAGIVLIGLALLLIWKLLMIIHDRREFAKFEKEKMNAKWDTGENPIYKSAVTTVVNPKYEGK
# Integrin beta-1 (Homo sapiens) + Integrin alpha-4 (Homo sapiens), sequence (P13612 whole entry, looked up): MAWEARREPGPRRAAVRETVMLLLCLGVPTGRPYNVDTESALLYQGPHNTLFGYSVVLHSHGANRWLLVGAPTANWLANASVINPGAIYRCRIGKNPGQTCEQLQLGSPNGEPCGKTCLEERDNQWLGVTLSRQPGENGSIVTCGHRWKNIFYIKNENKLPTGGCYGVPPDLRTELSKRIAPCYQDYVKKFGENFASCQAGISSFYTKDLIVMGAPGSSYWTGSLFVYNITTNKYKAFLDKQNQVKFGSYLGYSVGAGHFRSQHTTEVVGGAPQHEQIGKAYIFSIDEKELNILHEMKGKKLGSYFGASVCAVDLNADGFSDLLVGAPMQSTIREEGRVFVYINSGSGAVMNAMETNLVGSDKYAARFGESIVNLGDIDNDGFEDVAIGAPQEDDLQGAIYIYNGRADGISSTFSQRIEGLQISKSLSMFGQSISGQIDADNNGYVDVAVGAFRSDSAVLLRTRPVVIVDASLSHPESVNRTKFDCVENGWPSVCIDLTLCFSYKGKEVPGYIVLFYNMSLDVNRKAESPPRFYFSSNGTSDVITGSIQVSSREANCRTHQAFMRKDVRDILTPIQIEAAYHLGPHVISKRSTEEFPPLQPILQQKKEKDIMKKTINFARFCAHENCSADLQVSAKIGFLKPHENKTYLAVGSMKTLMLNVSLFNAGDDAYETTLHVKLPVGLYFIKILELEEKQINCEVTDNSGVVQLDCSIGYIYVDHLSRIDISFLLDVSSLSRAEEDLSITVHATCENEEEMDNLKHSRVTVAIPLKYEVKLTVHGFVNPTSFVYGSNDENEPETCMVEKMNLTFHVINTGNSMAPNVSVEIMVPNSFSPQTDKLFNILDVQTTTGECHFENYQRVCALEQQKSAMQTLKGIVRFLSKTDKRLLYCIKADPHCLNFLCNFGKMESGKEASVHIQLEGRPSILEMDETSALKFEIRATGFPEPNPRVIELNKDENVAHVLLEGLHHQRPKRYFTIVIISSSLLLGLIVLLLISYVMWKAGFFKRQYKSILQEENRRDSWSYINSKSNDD
# AP-2 complex subunit beta (Homo sapiens), sequence (P63010 whole entry, looked up, one chain of several): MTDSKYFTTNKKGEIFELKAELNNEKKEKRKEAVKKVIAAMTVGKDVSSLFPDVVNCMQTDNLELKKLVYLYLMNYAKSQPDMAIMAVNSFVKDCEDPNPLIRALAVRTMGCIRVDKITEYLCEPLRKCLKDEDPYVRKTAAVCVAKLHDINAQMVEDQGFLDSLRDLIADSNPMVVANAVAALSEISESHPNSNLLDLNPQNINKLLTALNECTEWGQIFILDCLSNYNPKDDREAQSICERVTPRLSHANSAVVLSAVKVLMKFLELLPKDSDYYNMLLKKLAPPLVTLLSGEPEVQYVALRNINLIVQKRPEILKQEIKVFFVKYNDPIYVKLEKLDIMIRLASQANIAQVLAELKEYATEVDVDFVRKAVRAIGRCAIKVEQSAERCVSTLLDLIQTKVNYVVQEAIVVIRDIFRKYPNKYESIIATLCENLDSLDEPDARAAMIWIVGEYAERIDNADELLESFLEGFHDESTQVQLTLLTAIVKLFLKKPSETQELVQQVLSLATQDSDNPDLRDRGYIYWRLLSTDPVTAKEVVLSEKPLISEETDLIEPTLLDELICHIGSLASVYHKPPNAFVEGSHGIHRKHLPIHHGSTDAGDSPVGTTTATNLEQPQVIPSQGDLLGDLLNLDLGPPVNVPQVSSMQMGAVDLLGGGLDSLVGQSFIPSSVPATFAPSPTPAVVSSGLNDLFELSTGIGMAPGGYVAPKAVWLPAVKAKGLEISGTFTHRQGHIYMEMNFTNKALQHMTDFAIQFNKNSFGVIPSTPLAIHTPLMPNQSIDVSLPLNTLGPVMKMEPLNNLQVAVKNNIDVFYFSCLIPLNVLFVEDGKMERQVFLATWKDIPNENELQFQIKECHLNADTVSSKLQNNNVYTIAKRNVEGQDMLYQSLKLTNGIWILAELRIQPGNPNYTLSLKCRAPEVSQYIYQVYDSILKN
compound,measurement,setting,value
Nc1ccc2ccc3cccc[n+]3c2c1,GFP response vs DMSO,[1],111% (inactive)
same,GFP response vs DMSO,[1]; [21],110%
same,GFP response vs DMSO,[1]; [22],110%
same,GFP response relative to DMSO,[2],181% (active)
same,GFP response relative to DMSO,[2]; [23],185%
same,GFP response relative to DMSO,[2]; [24],178%
same,"GFP response, % of DMSO",[3],199% (active)
same,"GFP response, % of DMSO",[3]; [21],204%
same,"GFP response, % of DMSO",[3]; [22],196%
CCN(CC)c1ccc(/C=C/[N+](=O)[O-])cc1,GFP response vs DMSO,[1],99.5% (inactive)
same,GFP response vs DMSO,[1]; [21],101%
same,GFP response vs DMSO,[1]; [22],100%
same,GFP response relative to DMSO,[2],130% (inactive)
same,GFP response relative to DMSO,[2]; [23],131%
same,GFP response relative to DMSO,[2]; [24],132%
same,"GFP response, % of DMSO",[3],104% (inactive)
same,"GFP response, % of DMSO",[3]; [21],106%
same,"GFP response, % of DMSO",[3]; [22],100%
O=C1NC(=O)N(c2ccccc2)C(=O)/C1=C\c1ccc([N+](=O)[O-])o1,GFP response vs DMSO,[1],98.7% (inactive)
same,GFP response vs DMSO,[1]; [21],99.8%
same,GFP response vs DMSO,[1]; [22],98%
same,GFP response relative to DMSO,[2],101% (inactive)
same,GFP response relative to DMSO,[2]; [23],101%
same,GFP response relative to DMSO,[2]; [24],102%
same,"GFP response, % of DMSO",[3],103% (inactive)
same,"GFP response, % of DMSO",[3]; [21],105%
same,"GFP response, % of DMSO",[3]; [22],104%
Cc1cccn2c(NCC3CCCO3)c(C(C)C)nc12 (stereo unspecified),GFP response vs DMSO,[1],99.1% (inactive)
same,GFP response vs DMSO,[1]; [21],100%
same,GFP response vs DMSO,[1]; [22],100%
same,GFP response relative to DMSO,[2],97.7% (inactive)
same,GFP response relative to DMSO,[2]; [23],96.5%
same,GFP response relative to DMSO,[2]; [24],96.5%
same,"GFP response, % of DMSO",[3],106% (inactive)
same,"GFP response, % of DMSO",[3]; [21],106%
same,"GFP response, % of DMSO",[3]; [22],105%
CCOC(=O)C1=C(C)OC(N)=C(C(=O)OCC)[C@@]12C(=O)N(CC(N)=O)c1ccccc12,percent of DMSO control GFP,[4],90.9% (inactive)
same,GFP response vs DMSO,[5],120% (inactive)
same,percent response of DMSO control,[6],110% (inactive)
same,GFP response vs DMSO,[7],71% (inactive)
same,double positive events,[8],43.7%
same,vesicle binding response,[8],66.2% (active)
same,inhibition,[9],18.1% (inactive)
same,superoxide response (% of plate),[10],104% (inactive)
same,aptamer binding inhibition,[11],-1% (inactive)
same,inhibition,[12],-3.6% (inactive)
same,response,[13],1.98% (inactive)
same,binding (% of control),[14],104% (inactive)
same,inhibition,[15],0.6% (inactive)
same,inhibition,[16],-0.3% (inactive)
same,inhibition,[17],0.4% (inactive)
same,efflux inhibition (fraction of control),[18],-0.31 (inactive)
same,inhibition,[19],6% (inactive)
same,differentiation response,[20],4.09% (inactive)
CCOC(=O)C(C)Oc1cc(C)cc2oc(=O)c3c(c12)CCCC3 (stereo unspecified),percent of DMSO control GFP,[4],95.2% (inactive)
same,GFP response vs DMSO,[5],116% (inactive)
same,percent response of DMSO control,[6],104% (inactive)
same,GFP response vs DMSO,[7],74.8% (inactive)
same,double positive events,[8],81.8%
same,inhibition,[9],0.64% (inactive)
same,superoxide response (% of plate),[10],103% (inactive)
same,aptamer binding inhibition,[11],5% (inactive)
same,inhibition,[12],-3.6% (inactive)
same,response,[13],-8.97% (inactive)
same,binding (% of control),[14],97.6% (inactive)
same,inhibition,[15],-0.4% (inactive)
same,inhibition,[16],-1.5% (inactive)
same,inhibition,[17],0.6% (inactive)
same,efflux inhibition (fraction of control),[18],-0.46 (inactive)
same,inhibition,[19],12% (inactive)
same,differentiation response,[20],-9.01% (inactive)
C=CC1CN2CCC1CC2[C@@H](OC(=O)c1ccc(OC)cc1)c1ccnc2ccccc12 (stereo partly specified),percent of DMSO control GFP,[4],96.1% (inactive)
same,percent response of DMSO control,[6],107% (inactive)
same,GFP response vs DMSO,[7],74.8% (inactive)
same,double positive events,[8],59.2%
same,vesicle binding response,[8],222% (inactive)
same,inhibition,[9],4.52% (inactive)
same,superoxide response (% of plate),[10],105% (inactive)
same,aptamer binding inhibition,[11],-2% (inactive)
same,inhibition,[12],-4.1% (inactive)
same,response,[13],-0.74% (inactive)
same,binding (% of control),[14],109% (inactive)
same,inhibition,[15],2.8% (inactive)
same,inhibition,[16],0.4% (inactive)
same,inhibition,[17],-2% (inactive)
same,efflux inhibition (fraction of control),[18],0.01 (inactive)
same,inhibition,[19],5% (inactive)
same,differentiation response,[20],-8.19% (inactive)
O=c1oc2ccccc2c(O)c1[C@H]1c2ccc(O)cc2Oc2c1c(=O)oc1ccccc21,GFP response vs DMSO,[1],108% (inactive)
same,GFP response vs DMSO,[1]; [21],96.1%
same,GFP response vs DMSO,[1]; [22],98.9%
same,GFP response relative to DMSO,[2],190% (active)
same,GFP response relative to DMSO,[2]; [23],167%
same,GFP response relative to DMSO,[2]; [24],192%
same,"GFP response, % of DMSO",[3],76.9% (inactive)
same,"GFP response, % of DMSO",[3]; [21],78.5%
same,"GFP response, % of DMSO",[3]; [22],71.9%
CN1C(=O)C(=Cc2ccc(Sc3ccccc3)o2)C(=O)N(C)C1=S,GFP response vs DMSO,[1],98.2% (inactive)
same,GFP response vs DMSO,[1]; [21],94.4%
same,GFP response vs DMSO,[1]; [22],91.3%
same,GFP response relative to DMSO,[2],126% (inactive)
same,GFP response relative to DMSO,[2]; [23],114%
same,GFP response relative to DMSO,[2]; [24],130%
same,"GFP response, % of DMSO",[3],99.3% (inactive)
same,"GFP response, % of DMSO",[3]; [21],117%
same,"GFP response, % of DMSO",[3]; [22],84%
Fc1ccc(C(OCCN2CCCC2)c2ccc(Br)cc2)cc1 (stereo unspecified),percent of DMSO control GFP,[4],98.8% (inactive)
same,GFP response vs DMSO,[5],98.5% (inactive)
same,percent response of DMSO control,[6],93.9% (inactive)
same,GFP response vs DMSO,[7],109% (inactive)
same,double positive events,[8],69.4%
same,vesicle binding response,[8],310% (inactive)
same,inhibition,[9],-4.52% (inactive)
same,superoxide response (% of plate),[10],94.6% (inactive)
same,aptamer binding inhibition,[11],-9% (inactive)
same,inhibition,[12],-3.21% (inactive)
same,response,[13],0.75% (inactive)
same,binding (% of control),[14],103% (inactive)
same,inhibition,[15],5.6% (inactive)
same,inhibition,[16],-0.6% (inactive)
same,inhibition,[17],3% (inactive)
same,efflux inhibition (fraction of control),[18],0.84 (active)
same,inhibition,[19],7% (inactive)
same,differentiation response,[20],16.8% (inactive)
O=C1NC(=O)C(=Cc2ccc(Sc3ccccc3)o2)C(=O)N1,GFP response vs DMSO,[1],103% (inactive)
same,GFP response vs DMSO,[1]; [21],93.1%
same,GFP response vs DMSO,[1]; [22],89.2%
same,GFP response relative to DMSO,[2],140% (inactive)
same,GFP response relative to DMSO,[2]; [23],107%
same,GFP response relative to DMSO,[2]; [24],148%
same,"GFP response, % of DMSO",[3],91.2% (inactive)
same,"GFP response, % of DMSO",[3]; [22],77.2%
O=C1NC(=O)N(Cc2ccco2)C(=O)/C1=C\c1ccc(-c2ccc(F)cc2)o1,GFP response vs DMSO,[1],96.9% (inactive)
same,GFP response vs DMSO,[1]; [21],97.6%
same,GFP response vs DMSO,[1]; [22],94%
same,GFP response relative to DMSO,[2],119% (inactive)
same,GFP response relative to DMSO,[2]; [23],115%
same,GFP response relative to DMSO,[2]; [24],121%
same,"GFP response, % of DMSO",[3],91.7% (inactive)
same,"GFP response, % of DMSO",[3]; [21],99.3%
same,"GFP response, % of DMSO",[3]; [22],83.7%
